# This is a sample that favours compounds with a hit; in the whole collection about 2.6% have one here.
# Cruzain noTriton: cruzain (T. cruzi) inhibition without detergent; P25779; purified cruzain, Z-FR-AMC fluorescence, no detergent; Potency, µM, inactives show max response, negative = inhibition, actives largely listed as inhibitors; 200,000 compounds, 2.3% hits; AID 1476;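 note: plate controls were enzyme without inhibitor for no effect and buffer without enzyme for full effect; nearly all actives have a fitted effect of over 40% in size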
# Target sequence (P25779 123-467 limits assumed): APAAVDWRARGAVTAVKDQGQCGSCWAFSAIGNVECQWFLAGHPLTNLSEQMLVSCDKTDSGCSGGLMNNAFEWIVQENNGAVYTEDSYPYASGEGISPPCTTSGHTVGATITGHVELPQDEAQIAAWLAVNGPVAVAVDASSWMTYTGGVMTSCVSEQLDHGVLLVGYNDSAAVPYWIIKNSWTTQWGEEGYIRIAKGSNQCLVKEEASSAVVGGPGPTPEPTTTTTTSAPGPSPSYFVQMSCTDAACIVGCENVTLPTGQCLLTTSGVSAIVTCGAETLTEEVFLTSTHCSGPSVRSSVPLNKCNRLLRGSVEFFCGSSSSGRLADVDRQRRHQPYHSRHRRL
#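 Purified cruzain at 1.5 nM, pre-incubated 15 min with compound at room temperature in 100 mM sodium acetate pH 5.5, 5 mM DTT, 0.00005% Triton X-100. Reaction started with 2 uM Z-FR-AMC; AMC fluorescence increase over 60 s gives rate.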
# Cruzain inh Det: cruzain (T. cruzi) inhibition with detergent. purified cruzain, Z-FR-AMC fluorescence, 0.01% Triton. Potency, µM, for the others: max response, negative = inhibition, actives largely listed as inhibitors. 200,000 compounds, 0.43% hits;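 note: plate controls were neutral wells for no effect and buffer without enzyme for full effect; nearly all actives have a fitted effect of over 40% in size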
#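 Detergent-containing arm of a paired screen for aggregation-based inhibition: 0.01% Triton X-100 present. Cruzain at 1.5 nM cleaved 2 uM Z-FR-AMC at pH 5.5 with 5 mM DTT; AMC fluorescence gain over 60 s measured activity.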
# An asterisk follows results filed as active; ? = inconclusive; ! = repeats disagree. Calls come from the whole dose curve; as a rule, active = well fitted curve in the direction sought with a large enough effect; inconclusive = small, poorly fitted or top-dose-only effect, or another doubt; inactive = no such curve, though single readings can be large; an effect the other way counts as inactive or inconclusive. Potency is the fitted concentration of half-maximal effect.
SMILES,Cruzain noTriton,Cruzain inh Det
COc1ccccc1CNC(=O)c1c(O)nc2cc(C)ccn2c1=O,9%,1%
O=C(Nc1nc(-c2ccc3c(c2)Cc2ccccc2-3)cs1)c1ccccc1,20µM*,0%
COC(=O)N/N=C/c1cc(Cl)cc(Cl)c1OCc1ccccc1,-10%,-7%
COc1ccc(OC)c(Nc2nc(-c3sc(NC(=O)C(C)(C)C)nc3C)cs2)c1,-2%,-1%
Cc1ccccc1NC(=O)CSc1nc(-c2ccco2)nc2cc(=O)[nH]n12,15%,-5%
COc1ccc(CNc2nc(-c3ccc4c(c3)OCO4)nc3ccccc23)c(OC)c1,-24%,-2%
COC(=O)c1c(C)oc2ccc(N(C(=O)c3ccncc3)S(=O)(=O)c3c(C)cc(C)cc3C)cc12,-4%,-4%
COc1ccc(C(=O)CN2C(=O)N(c3cc(C)ccc3C)S(=O)(=O)c3ccccc32)cc1,?,-1%
Cc1nc(NC(=O)c2ccccc2)sc1-c1csc(Nc2cccc(Cl)c2)n1,10µM*,6%
COc1ccccc1NC(=O)CSc1nc2c(oc3ccccc32)c(=O)n1-c1ccc(C)cc1,-1%,-1%
Cc1ccc(NS(=O)(=O)c2cccc(C(=O)N/N=C/c3c(C)nn(-c4ccccc4)c3N3CCCC3)c2)c(C)c1,32µM*,-2%
CN1CCN(C(CNC(=O)c2ccc(F)cc2)c2ccc3c(c2)OCO3)CC1 (stereo not drawn),1%,-2%
CCN(CC)C(=O)c1sc2nc(-c3cccs3)cc(-c3ccc(Cl)cc3)c2c1N,32µM*,-2%
CC(C1CCCC(=O)C1)[N+](=O)[O-] (stereo not drawn),-5%,2%
Cc1ccc(Cl)cc1NC(=O)c1sc2nc(-c3ccccc3)cn2c1C,4%,-4%
O=C(c1ccc(COc2ccc(F)cc2)o1)n1cc(Br)cn1,?,14µM*
O=C(Cc1ccccc1)N(Cc1cccnc1)c1nc2ccc(F)cc2s1,-4%,-9%
COc1ccccc1NC(=O)c1ccc(NC(=O)COC(=O)CC(NC(=O)c2ccccc2Cl)c2ccccc2)cc1 (stereo not drawn),20µM*,-6%
Cc1ccc(C2Nc3cccc4cccc(c34)N2)s1,20µM*,-8%
COc1ccc(-c2nn(-c3ccccc3)cc2/C=N/NS(=O)(=O)c2ccccc2)cc1,?,-1%
NC(=O)CC[C@H](NC(=O)c1ccc(F)cc1)C(=O)OCC(=O)Nc1ccc(N2CCOCC2)cc1,?,25µM*
O=[N+]([O-])c1ccc2c(c1)C(N1CCOCC1)/C(=C/COc1ccc3ccccc3c1Br)O2 (stereo not drawn),25µM*,-4%
COC(=O)c1sccc1NC(=O)/C=C/c1ccc(Cl)cc1,3%,-2%
CCCOc1ccc(NC(=O)C2CC(=O)N/C(=N/N=C(C)/C=C/c3ccc(N(C)C)cc3)S2)cc1 (stereo not drawn),25µM*,-16%
CCc1cccc(C)c1NC(=O)Cn1c(=O)n(-c2ccc(C)cc2)c(=O)c2c1cnn2C,9%,0%
SMILES,Cruzain noTriton,Cruzain inh Det
COc1ccc(-c2c(C#N)c(SCC(=O)Nc3ccc(Br)cc3)nc(C)c2C(=O)Nc2ccccc2)cc1,10µM*,0%
CCOC(=O)c1cccc(NS(=O)(=O)c2ccc(-c3cnc(C4CC4)o3)cc2)c1,19%,-8%
Cc1nn(-c2ccccc2)c(-n2cccc2)c1C(=O)NCCc1ccc(Cl)cc1,-4%,-7%
Cc1cc(-c2csc(NC(=O)c3cc4ccccc4o3)n2)c(C)n1C,16µM*,-6%
CCOC(=O)N1CCC(NC(=O)c2ccc3c(c2)N(Cc2ccccc2)C(=O)c2ccccc2S3(=O)=O)CC1,?,-3%
O=C(Nc1ccc(NC(=O)c2cccs2)cc1)c1ccc(Cl)cc1,-5%,0%
NC(=S)N=Nc1c(O)[nH]c2cc(F)c(F)cc12,10µM*,14µM*
COc1ccc(/C=C/C(=O)Nc2ccc(-n3nncc3-c3ccc(OC)c(OC)c3)cc2)cc1OC,?,-15%
COc1ccc(NC(=O)c2ccc3c(=O)n4nc(Nc5ccccc5C)sc4nc3c2)cc1Cl,11%,-2%
CCC(C)c1ccc(OCC(=O)Nc2cccc(-c3nc4ncccc4o3)c2)cc1 (stereo not drawn),26%,-7%
COc1ccc(-c2nsc(NC(=O)c3cccc(OC)c3)n2)cc1,0%,-7%
CCn1nnc2cc(C(=O)Nc3ccc(Cl)cc3C)ccc21,-7%,7%
CC(C)(C)c1nc(SCC(=O)Nc2nc3c(s2)CCCC3)c2ccccc2n1,?,-14%
COc1ccc2nc(-c3cccc(N)c3)[nH]c2c1,-20%,-15%
Cc1cc(C)cc(C(=O)Oc2coc(CSc3nnc(NC(=O)C4CC4)s3)cc2=O)c1,3%,-4%
Cc1ccc(NC(=O)c2ccc(OC(=O)COc3cccc(Cl)c3)cc2)cc1,13µM*,-2%
Cn1c(=O)c(C(=O)c2ccccc2)nc2ccccc21,-7%,-2%
Cc1ccc(C)c(N2CCN(C(=O)CCS(=O)(=O)c3cc4c(cc3Cl)NC(=O)CO4)CC2)c1,5%,-4%
Cc1ccc(Cn2cc(CCC(=O)NC3CCC(C)CC3)c3ccccc32)cc1 (stereo not drawn),13%,-7%
CCOC(=O)C(CC)Sc1nnc2c3cc(C)ccc3n(C)c2n1 (stereo not drawn),?,-13%
CCN(CC)c1ccccc1,-6%,-1%
CCOc1ccccc1NC(=O)Nc1ccc(Cl)cc1,-10%,-10%
CCN(CC)c1ccc(/C=C2\CCC(/C=C(\C#N)C(=O)Nc3ccccc3F)=C2N2CCOCC2)cc1,?,-2%
O=C(CCC(=O)OCC(=O)c1ccc(Cl)cc1)NC1CCCCC1,-8%,-7%
O=C(Nc1nnc(CCS(=O)(=O)c2ccc(Br)cc2)s1)c1ccc([N+](=O)[O-])cc1,5µM*,5%
SMILES,Cruzain noTriton,Cruzain inh Det
CCOc1cc(/C=N/NC(=O)C(C)Sc2ccccn2)ccc1O (stereo not drawn),2%,-3%
COc1ccc(NC(=O)/C(=C\c2ccc(OS(=O)(=O)c3ccc(C)cc3)cc2)NC(=O)c2ccccc2)cc1,7.9µM*,3%
COc1ccccc1NC(=O)c1ccc2[nH]c(C)cc(=O)c2c1,4%,-4%
CC(C)(C)c1ccc(-c2nc(SCC(=O)Nc3ccccc3F)n3[nH]c(=O)cc3n2)cc1,-20%,-2%
CCOc1ccc(-n2nc3ccc(NC(=O)c4ccc5c(c4)OCCO5)cc3n2)cc1,13µM*,-3%
O=C(Nc1nnc(SCc2cccc3ccccc23)s1)C1COc2ccccc2O1 (stereo not drawn),25µM*,-3%
CSCCC(NS(=O)(=O)c1ccc2c(c1)oc(=O)n2C)C(=O)Nc1ccc(F)c(Cl)c1 (stereo not drawn),?,0%
CC(CN(C)C)C(C)(O)Cc1ccc(Cl)cc1 (stereo not drawn),-3%,2%
CN1CCC[C@@H]1c1cccnc1.O=C(O)c1ccccc1O.O=C([OH2+])c1ccccc1O.O=C([OH2+])c1ccccc1O.O=C([OH2+])c1ccccc1O.[Cu],14%,-1%
N#Cc1c(/N=C/c2cc3ccccc3s2)sc2c1CCC2,13µM*,-5%
CCC(C)NC(=O)CSc1nc2cc3c(cc2c(=O)n1Cc1ccc(C(=O)NCCc2ccc(OC)c(OC)c2)cc1)OCO3 (stereo not drawn),12%,2%
O=C(Cn1ncc2c3ccccc3n(Cc3ccccc3)c2c1=O)NCCCN1CCCCC1,7%,-4%
Cc1nc(S(=O)(=O)c2ccc(Cl)cc2)c(NCc2ccccc2)o1,32µM*,?
Cc1cc(C)cc(OCC(=O)Nc2ccc(N3CCN(S(C)(=O)=O)CC3)cc2)c1,16µM*,-1%
